This note sets out measurements from PubChem BioAssay (Tox21).

Results filed as inconclusive are left out. Calls of active or inactive are those of the source. Unless noted, calls follow the shape of the dose curve; as a rule, active = well fitted curve in the direction sought with a large enough effect in the repeat runs; inconclusive = weak or mixed curves; inactive = no such curve, though single readings can be large; an effect the other way counts as inactive or inconclusive.

Assay [1] can be described thus: qHTS assay to identify small molecule antagonists of the estrogen receptor alpha (ER-alpha) signaling pathway using the BG1 cell line in the presence of 0.1 nM 17-beta-estradiol - cell viability counter screen (AID 1259241). Also: nearly all actives have a fitted effect of over 40% in size. The method, boiled down:
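CellTiter-Fluor read (30 min, 37C) on ER-alpha/ERE-luc VM7Luc4E2 cells; 22 hr compound treatment; agonist 0.1 nM E2 final; same-well multiplex.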

A short description of assay [2]: qHTS assay to identify small molecule antagonists of the androgen receptor (AR) signaling pathway using the MDA cell line in the presence of 0.5 nM R1881 - cell viability counter screen (AID 1259242). Also: nearly all actives have a fitted effect of over 45% in size. Summed up:
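Steps: plate MDA-kb2 cells, rest 5 hr at 37C without CO2; pin in compounds in DMSO; add R1881 to 0.5 nM final; incubate 16 hr; add CellTiter-Fluor, 30 min; read fluorescence.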

In assay [3] the target is Androgen receptor (Homo sapiens) (UniProt P10275). The experiment in a line: qHTS assay to identify small molecule antagonists of the androgen receptor (AR) signaling pathway using the MDA cell line in the presence of 0.5 nM R1881 (AID 1259243). Also: nearly all actives have a fitted effect of over 50% in size. Summed up: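 Stably transfected MDA-kb2 cells express luciferase from an MMTV promoter bearing both AR and GR response elements. Compounds plus 0.5 nM R1881 (final) were incubated 16 hr at 37C without CO2, then luminescence measured.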
Sequence of Androgen receptor (Homo sapiens) (P10275 whole entry, looked up): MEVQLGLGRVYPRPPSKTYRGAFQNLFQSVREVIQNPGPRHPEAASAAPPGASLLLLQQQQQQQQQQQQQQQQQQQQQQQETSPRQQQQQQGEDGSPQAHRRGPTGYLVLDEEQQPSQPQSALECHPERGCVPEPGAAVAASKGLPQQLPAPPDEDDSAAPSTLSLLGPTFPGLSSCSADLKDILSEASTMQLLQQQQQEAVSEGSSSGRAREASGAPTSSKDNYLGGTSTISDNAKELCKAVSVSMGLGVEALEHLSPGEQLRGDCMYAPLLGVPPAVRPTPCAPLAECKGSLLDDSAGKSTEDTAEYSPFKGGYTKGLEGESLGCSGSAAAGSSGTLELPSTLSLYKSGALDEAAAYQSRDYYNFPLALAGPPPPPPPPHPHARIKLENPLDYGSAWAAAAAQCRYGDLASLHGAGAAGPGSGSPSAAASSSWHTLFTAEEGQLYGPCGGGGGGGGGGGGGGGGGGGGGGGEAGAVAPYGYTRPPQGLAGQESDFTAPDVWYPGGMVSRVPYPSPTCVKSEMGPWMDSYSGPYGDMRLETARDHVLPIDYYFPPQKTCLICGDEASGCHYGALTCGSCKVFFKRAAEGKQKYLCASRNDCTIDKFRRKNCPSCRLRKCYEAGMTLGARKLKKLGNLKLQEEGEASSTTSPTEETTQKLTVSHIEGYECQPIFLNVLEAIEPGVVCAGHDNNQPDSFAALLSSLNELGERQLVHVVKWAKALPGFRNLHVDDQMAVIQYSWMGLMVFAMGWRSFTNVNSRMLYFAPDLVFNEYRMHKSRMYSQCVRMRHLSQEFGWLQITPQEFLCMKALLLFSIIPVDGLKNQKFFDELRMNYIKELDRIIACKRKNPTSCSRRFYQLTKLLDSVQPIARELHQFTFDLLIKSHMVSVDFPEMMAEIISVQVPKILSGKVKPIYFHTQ
(In general: Quantitative high-throughput screening tests each substance at several concentrations.)

The target of assay [4] is Estrogen receptor (Homo sapiens) (UniProt P03372). Nature of the assay: qHTS assay to identify small molecule antagonists of the estrogen receptor alpha (ER-alpha) signaling pathway using the BG1 cell line in the presence of 0.1 nM 17-beta-estradiol (AID 1259244). Also: nearly all actives have a fitted effect of over 50% in size. Summed up:
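Antagonist mode: compounds in DMSO are pinned onto VM7Luc4E2 reporter cells, 0.1 nM final 17beta-estradiol is added, and after 22 h at 37C luciferase luminescence is measured with ONE-Glo.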

Assay [5] is described as follows: qHTS assay to identify small molecule HDAC inhibitors (AID 1259364). Also: potency is read from the fitted curve at half-maximal effect.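 Also: wild-type HCT-116 cells with endogenous class I/II HDAC activity; nearly all actives have a fitted effect of over 45% in size.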 Summed up:
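Cells (HCT-116, wild type) are seeded at 1,500 per well, incubated overnight, treated with compound in DMSO for 2 hr, then developed with HDAC-Glo I/II reagent for 30 min at room temperature.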

The nature of assay [6]: qHTS assay to identify small molecule HDAC inhibitors - cell viability counter screen (AID 1259365). Also: series mostly up to about 92 µM; nearly all actives have a fitted effect of over 50% in size. Summed up: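 To flag cytotoxic hits, 1,500 wild-type HCT-116 cells per well, plated the day before, receive test compounds for 2hr at 37 C before CellTiter-Glo reagent and a luminescence read.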
Assay [7] in a line: qHTS assay to identify small molecule agonists of the sonic hedgehog signaling (Shh) pathway - cell viability counter screen (AID 1259366). Also: nearly all actives have a fitted effect of over 50% in size. The method, boiled down: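 Fluorescence from CellTiter-Fluor reports live cells in this counter screen. NIH/3T3-derived Gli1-Luc reporter cells receive test compounds for 24hr at 37C; reagent goes in at 23hr.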
Assay [8] is described as follows: qHTS assay to identify small molecule antagonists of the sonic hedgehog signaling (Shh) pathway - cell viability counter screen (AID 1259367). Also: nearly all actives have a fitted effect of over 55% in size. The method, boiled down:
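Tox21 library chemicals were tested on a Gli1-Luc NIH/3T3 clone (2,000 cells/well) stimulated by conditioned medium; viability was quantified as fluorescence from CellTiter-Fluor reagent added at 23 hr.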

Assay [9] can be described thus: qHTS assay to identify small molecule agonists of the sonic hedgehog signaling (Shh) pathway (AID 1259368; calls by dose curve;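 also: NIH/3T3-derived 3T3Gli1-Luc cells carrying a stable Gli1-driven firefly luciferase reporter; series mostly up to about 92 µM; nearly all actives have a fitted effect of over 15% in size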). The method, boiled down:
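Cells of a mouse NIH/3T3 clone stably expressing luciferase under the Gli1 transcriptional response element are exposed to test chemicals for 24 hr at 37 C. Pathway activation is detected as a rise in luminescence.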

Assay [10] can be described thus: qHTS assay to identify small molecule antagonists of the sonic hedgehog signaling (Shh) pathway (AID 1259369; calls by dose curve; also: nearly all actives have a fitted effect of over 45% in size). Summed up: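 Cells are plated and held 4hr at 37 C, compounds (DMSO) are pinned in, conditioned medium is added to stimulate the pathway, and after 24hr luciferase reagent is added for 30min before luminescence is read.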
The target in assay [11] is Estrogen receptor beta (Homo sapiens) (UniProt Q92731). The experiment in a line: qHTS assay to identify small molecule agonists of the estrogen receptor beta (ER-beta) signaling pathway (AID 1259377; active = well fitted activation curve with a large enough effect in the signal ratio in the repeat runs, not every such curve was filed as active; the % refers to the signal ratio). The method, boiled down: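 Screening used GripTite ER-beta-UAS-bla cells held in 2% charcoal-stripped FBS medium. After overnight (16 hr) compound incubation at 37C, beta-lactamase activity was detected with a FRET substrate by fluorescence.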
Sequence of Estrogen receptor beta (Homo sapiens) (Q92731 whole entry, looked up): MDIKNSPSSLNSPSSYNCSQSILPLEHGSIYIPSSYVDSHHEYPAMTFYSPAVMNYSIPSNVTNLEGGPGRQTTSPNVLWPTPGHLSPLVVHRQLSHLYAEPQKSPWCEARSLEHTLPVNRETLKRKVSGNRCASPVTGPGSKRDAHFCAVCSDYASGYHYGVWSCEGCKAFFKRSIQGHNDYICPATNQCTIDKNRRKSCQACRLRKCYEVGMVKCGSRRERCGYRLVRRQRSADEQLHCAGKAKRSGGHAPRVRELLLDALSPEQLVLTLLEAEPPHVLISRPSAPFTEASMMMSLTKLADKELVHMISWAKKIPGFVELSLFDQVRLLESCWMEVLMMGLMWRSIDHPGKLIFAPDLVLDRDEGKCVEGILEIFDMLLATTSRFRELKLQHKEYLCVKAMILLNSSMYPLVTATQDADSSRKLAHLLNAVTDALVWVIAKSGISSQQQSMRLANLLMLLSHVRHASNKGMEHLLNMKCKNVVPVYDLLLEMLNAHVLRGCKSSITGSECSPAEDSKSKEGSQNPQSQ

The nature of assay [12]: qHTS assay to identify small molecule agonists of the androgen receptor (AR) signaling pathway in the presence of an antagonist - cell viability counter screen (AID 1259379).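 Also: MDA-kb2 human breast cancer cells carrying an MMTV luciferase reporter; series mostly up to about 92 µM; nearly all actives have a fitted effect of over 25% in size.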 The method, boiled down: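 Cytotoxicity is assessed by CellTiter-Fluor in MDA-kb2 cells carrying an MMTV-driven luciferase reporter. Cells receive 3.0uM nilutamide plus compounds at 15 concentrations and incubate 16 hr at 37C without CO2 before fluorescence reading.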

Assay [13] addresses Androgen receptor (Homo sapiens) (UniProt P10275). Nature of the assay: qHTS assay to identify small molecule agonists of the androgen receptor (AR) signaling pathway in the presence of an antagonist (AID 1259381; calls by dose curve; also: nearly all actives have a fitted effect of over 15% in size). The method, boiled down: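 Agonist-mode confirmation screen: human MDA-kb2 cells stably expressing luciferase under an MMTV promoter bearing AR and GR response elements, co-treated with 3.0uM nilutamide (final). Luminescence measured after 16hr compound incubation.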

The nature of assay [14]: qHTS assay to identify small molecule antagonists of the estrogen receptor beta (ER-beta) signaling pathway - cell viability counter screen (AID 1259382). Also: series mostly up to about 92 µM; nearly all actives have a fitted effect of over 55% in size. Summed up: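 Cytotoxicity counter screen multiplexed with the beta-lactamase antagonist assay: GripTite HEK293T ER-beta-bla cells were treated 16 hr with test chemicals in the presence of 1nM 17-beta-estradiol, and viability was measured by CellTiter-Glo.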

Assay [15] deals with Estrogen receptor (Homo sapiens) (UniProt P03372). Nature of the assay: qHTS assay to identify small molecule agonists of the estrogen receptor alpha (ER-alpha) signaling pathway in the presence of an antagonist (AID 1259383; calls by dose curve; also: top concentration of the series differs between compounds; nearly all actives have a fitted effect of over 15% in size). The method, boiled down:
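Agonist-mode confirmation in the presence of the ER antagonist ICI-182,780 at 10.0nM final. Breast-derived VM7Luc4E2 reporter cells were exposed to compounds for 22hr, and ERE-driven luciferase was quantified by luminescence.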

The target in assay [16] is Thyrotropin receptor (Homo sapiens) (UniProt P16473). The experiment in a line: qHTS assay to identify small molecule antagonists of the thyroid stimulating hormone receptor (TSHR) signaling pathway (AID 1259385; calls by dose curve; also: nearly all actives have a fitted effect of over 20% in size). Summed up:
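TSHR-HEK293 cells (800/well) plated 18 h, then compounds with Ro20-1724 and TSH at 1.5 ng/mL final, 30 min at room temperature. cAMP quantified by HTRF (cAMP-d2/anti-cAMP-cryptate, 1 h); 15 concentrations in triplicate.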

Assay [17] has as its target Estrogen receptor beta (Homo sapiens) (UniProt Q92731). Nature of the assay: qHTS assay to identify small molecule antagonists of the estrogen receptor beta (ER-beta) signaling pathway (AID 1259378; active = well fitted inhibition curve with a large enough effect in the signal ratio in the repeat runs, not every such curve was filed as active; the % refers to the signal ratio). Summed up:
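ER-beta-UAS-bla HEK293T cells in 2% charcoal-stripped FBS medium treated with compound plus 1nM final 17-beta-estradiol for 16 hr at 37C. Beta-lactamase reporter read by FRET substrate fluorescence after 2 hours at room temperature.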

The nature of assay [18]: qHTS assay to identify small molecule agonists of the estrogen receptor beta (ER-beta) signaling pathway - cell viability counter screen (AID 1259380). Also: nearly all actives have a fitted effect of over 30% in size. The method, boiled down: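 Cytotoxicity is measured in parallel with the reporter screen: after 16 hr compound exposure at 37C and a 2 hr LiveBLAzer step, CellTiter-Glo is added to the same ER-beta-UAS-bla HEK293T wells and luminescence read after 30 min.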

Assay [19] is described as follows: qHTS assay to identify small molecule agonists or antagonists of the thyroid stimulating hormone receptor (TSHR) signaling pathway - wild type cell line counter screen (AID 1259384; calls by dose curve). The method, boiled down: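 Wild-type Hek293 cells, 800/well, 18 h at 37C, then compound with Ro20-1724 for 30 min RT. cAMP by HTRF (cAMP-d2/anti-cAMP cryptate), 1 h RT, fluorescence read. 15 concentrations, triplicates.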

Sequence of Thyrotropin receptor (Homo sapiens) (P16473 whole entry, looked up): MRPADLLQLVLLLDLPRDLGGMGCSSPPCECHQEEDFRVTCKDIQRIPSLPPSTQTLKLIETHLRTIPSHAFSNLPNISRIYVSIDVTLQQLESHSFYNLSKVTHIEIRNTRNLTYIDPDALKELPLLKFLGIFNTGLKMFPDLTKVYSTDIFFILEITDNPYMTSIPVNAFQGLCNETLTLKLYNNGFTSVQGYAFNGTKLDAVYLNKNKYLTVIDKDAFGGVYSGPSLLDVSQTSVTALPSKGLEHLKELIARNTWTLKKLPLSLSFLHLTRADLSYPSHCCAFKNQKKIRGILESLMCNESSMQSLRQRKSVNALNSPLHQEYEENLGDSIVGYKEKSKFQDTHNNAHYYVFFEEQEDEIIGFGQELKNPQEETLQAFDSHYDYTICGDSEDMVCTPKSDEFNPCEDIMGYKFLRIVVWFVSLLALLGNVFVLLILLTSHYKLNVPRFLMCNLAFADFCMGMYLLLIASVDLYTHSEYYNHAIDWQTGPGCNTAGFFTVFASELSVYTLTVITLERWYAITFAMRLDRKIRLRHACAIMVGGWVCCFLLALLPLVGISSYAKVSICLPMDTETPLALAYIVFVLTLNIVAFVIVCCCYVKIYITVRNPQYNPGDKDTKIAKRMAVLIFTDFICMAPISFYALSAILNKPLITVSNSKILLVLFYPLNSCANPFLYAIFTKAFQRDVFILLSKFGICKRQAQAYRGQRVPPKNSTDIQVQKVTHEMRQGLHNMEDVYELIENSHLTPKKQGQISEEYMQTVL
Sequence of Estrogen receptor (Homo sapiens) (P03372 whole entry, looked up): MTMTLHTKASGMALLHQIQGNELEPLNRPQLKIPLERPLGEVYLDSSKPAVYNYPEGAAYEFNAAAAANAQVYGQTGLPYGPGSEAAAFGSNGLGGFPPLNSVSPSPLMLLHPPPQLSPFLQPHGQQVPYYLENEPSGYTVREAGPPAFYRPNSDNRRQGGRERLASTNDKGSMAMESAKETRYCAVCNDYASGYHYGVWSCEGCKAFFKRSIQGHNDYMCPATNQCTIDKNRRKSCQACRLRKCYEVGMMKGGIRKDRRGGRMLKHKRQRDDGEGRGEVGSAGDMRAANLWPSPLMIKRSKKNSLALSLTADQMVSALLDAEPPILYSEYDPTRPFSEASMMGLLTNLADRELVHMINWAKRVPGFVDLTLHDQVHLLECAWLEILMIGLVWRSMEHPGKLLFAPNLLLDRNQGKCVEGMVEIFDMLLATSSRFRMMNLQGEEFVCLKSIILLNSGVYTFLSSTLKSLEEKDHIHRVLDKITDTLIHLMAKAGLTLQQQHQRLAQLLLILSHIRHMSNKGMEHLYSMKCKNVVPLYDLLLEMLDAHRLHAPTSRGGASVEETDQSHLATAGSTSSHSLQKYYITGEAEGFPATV

Consider `CCC1=C(C)CN(C(=O)NCCc2ccc(S(=O)(=O)NC(=O)NC3CCC(C)CC3)cc2)C1=O` (stereo not given), for which the Potency result in assay [1], in assay [2], in assay [3], in assay [4], in assay [5] and in assay [7] was “inactive” throughout. Further, the Potency result in assay [8], in assay [9], in [10], in assay [11], in assay [12] and in assay [13] was “inactive” in each case. For the same compound, the Potency entry in [14], in [15] and in assay [16] was “inactive” in each case. The call in assay [6] was inactive.
With `O=c1[nH][nH]c2ccccc12`, the Potency entry in assay [1], in assay [2], in assay [3], in assay [7], in assay [8] and in [9] was “inactive” in each case. The Potency result in assay [10], in assay [17], in [12], in assay [13], in [15] and in assay [16] was “inactive” each time. Further, the compound was classed as inactive in assay [6].
As for `CCCC(=O)OCCC(C)C`, the Potency entry in assay [1], in assay [2], in assay [3], in assay [4], in assay [5] and in [7] was “inactive” throughout. In addition, the Potency result in assay [8], in assay [9], in assay [10], in [12], in assay [18] and in assay [13] was “inactive” in each case. Besides, the Potency result in assay [14], in assay [15] and in assay [16] was “inactive” in each case. Also, the result in assay [6] and in assay [19] was inactive.
Consider `CCC(C(=O)O)c1ccc(N2Cc3ccccc3C2=O)cc1` (stereo not given), for which the Potency result in [1], in [2], in assay [3], in assay [4], in [7] and in assay [8] was “inactive” each time. For the same compound, the Potency result in assay [9], in [10], in assay [12], in assay [18], in assay [13] and in [14] was “inactive” throughout. Moreover, the Potency result in assay [15] is “inactive”. Besides, the Potency in assay [5] was 2.66 µM (active). Moreover, the compound was called inactive in assay [6].
Consider `O=C(O)c1cc(C(=O)O)c(C(=O)O)cc1C(=O)O`, for which the Potency entry in assay [1], in assay [2], in assay [3], in [4], in [7] and in assay [8] was “inactive” each time. Further, the Potency entry in assay [9], in assay [10], in assay [11], in assay [18], in assay [13] and in [14] was “inactive” in each case. In assay [15], the Potency entry was “inactive”.
With `CCOc1ccc(NC(C)=O)cc1N`, the Potency result in assay [1], in assay [2], in assay [3], in assay [4], in assay [5] and in assay [7] was “inactive” throughout. Besides, the Potency entry in [9], in assay [11], in assay [17], in assay [12], in assay [18] and in assay [13] was “inactive” in each case. Besides, the Potency result in assay [14] and in assay [15] was “inactive” each time. In addition, the compound was called inactive in assay [6] and in assay [19].
`CCCc1ccc(OC)cc1`: the Potency result in assay [1], in [2], in assay [3], in [4], in assay [5] and in assay [7] was “inactive” in each case. Also, the Potency entry in assay [8], in [9], in assay [10], in assay [17], in assay [12] and in assay [18] was “inactive” each time. For the same compound, the Potency result in assay [13], in [14] and in assay [15] was “inactive” in each case. In addition, the compound was classed as inactive in [6] and in assay [19].
Take `FC(F)(Cl)C(F)(Cl)Cl`: the Potency entry in assay [1], in [2], in assay [3], in [4], in assay [5] and in assay [7] was “inactive” in each case. The Potency entry in assay [8], in [9], in assay [10], in [11], in [12] and in [18] was “inactive” each time. The Potency entry in [13], in [14], in assay [15] and in assay [16] was “inactive” in each case. The result in [6] and in assay [19] was inactive.
On to `O=S(=O)(O)c1cc(Cl)c(Cl)cc1Cl`, for which the Potency entry in assay [1], in assay [2], in assay [3], in assay [4], in [5] and in assay [7] was “inactive” throughout. Further, the Potency result in assay [8], in assay [9], in assay [10], in [12], in assay [13] and in [15] was “inactive” throughout. The Potency entry in assay [16] is “inactive”. In addition, the compound was called inactive in assay [6] and in assay [19].
